From PubChem BioAssay
Hits are enriched below; roughly 7.6% of the tested compounds scored in any of these assays.
NS3h inh CB: hepatitis C NS3 helicase inhibition, primary screen | NS3h Cy5-dT15 DNA binding, fluorescence polarization | inhibition, % at 100 µM | 16,000 compounds, 1.6% hits | AID 687043;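 active = inhibition above the average over every tested compound plus 3 SD, cut at about 40% in these data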
Cy5 interf NS3h: enhances or quenches Cy5 fluorescence in NS3h assay. Cy5-dT15 DNA with NS3h, fluorescence interference; actives lie on both sides; signal over control mean, under 1 quenches. fluorescence interference ratio at 100 µM. 16,000 compounds, 6% hits. AID 720488;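 active = compound fluorescence over control fluorescence at most 0.8, a quencher, or at least a set upper limit, an enhancer; inactive = ratio between 0.8 and the set upper limit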
Numbers without * were called inactive.

SMILES	NS3h inh CB	Cy5 interf NS3h
COC(=O)c1ccccc1NS(=O)(=O)c1ccc(NC(C)=O)cc1	-7	1
COc1ccccc1C(=O)Nc1cc(C)cc(C)c1	15	0.68*
COc1ccc(/C=C(\C#N)c2nn(-c3ccccc3)c(N)c2C#N)cc1[N+](=O)[O-]	-30	0.79*
COc1ccc(N(CC(=O)NCC(C)C)S(C)(=O)=O)c(OC)c1	2	1.1
Cc1ccc(OCCNC(=O)c2cccc3ccccc23)cc1	14	0.96
CCCOC(=O)c1ccc(NC(=O)c2cccc([N+](=O)[O-])c2)cc1	13	1
O=C(CSc1nnc(-c2ccc(Br)cc2)o1)NCc1ccccc1	9	1
CS(=O)(=O)N(CC(=O)O)c1ccc(Cl)cc1	4	1.1
CC(C)COc1ccc(C(=O)Nc2cccc3ccccc23)cc1	23	1.1
CCN(CC)c1ccc(C=Nc2ccc(S(N)(=O)=O)cc2)c(O)c1	9	1
CC1CCCN(C(=O)/C=C/c2ccccc2)C1 (stereo unspecified)	7	0.96
COc1ccc(NC(=O)CSc2nc3ccccc3s2)c(OC)c1	4	0.63*
CCN(CC)C(=O)COc1ccc2oc(C)c(C(=O)OC(C)C)c2c1	16	0.79*
O=C1Nc2ccccc2/C1=N/N=C\c1ccccc1[N+](=O)[O-]	33	0.59*
O=c1cc(-c2ccccc2)nc2cc(-c3cccs3)[nH]n12	57*	1.2
O=C(O)c1cnn2c1NC(c1ccc(Br)cc1)CC2C(F)(F)F (stereo unspecified)	-12	0.79*
COc1cc(OC)cc(C(=O)O/N=C(/c2ccncc2)c2ccc([N+](=O)[O-])cc2)c1	12	0.61*
O=C(Nc1ccccc1C(=O)NCc1ccccc1)c1ccccc1Cl	13	0.96
CCOC(=O)c1nc2nc(-c3cccs3)cc(C(F)(F)F)n2n1	8	0.75*
COCCNC(=O)c1cc2nc(-c3ccccc3)cc(-c3ccccc3)n2n1	18	0.94
CC1=C(C(=O)Nc2cc(Cl)ccc2C)C(c2ccc(F)cc2)NC(=O)N1 (stereo unspecified)	-18	1
Cc1ccc(C(=O)Nc2cc(-c3ccc(F)cc3)[nH]n2)cc1	16	1.1
Cc1c(O)ccc2c3c(c(=O)oc12)CCC3	6	1.1
N#C/C(=C\c1ccc(-c2cc(Cl)ccc2Cl)o1)C(=O)Nc1cccc2cccnc12	8	1.1
O=C(Cc1ccc(F)cc1)NCc1ccccc1	3	0.59*
SMILES	NS3h inh CB	Cy5 interf NS3h
Clc1ccccc1-c1nc(-c2cccnc2)no1	-16	1.2*
CC(C)OC(=O)/C=C(\N)c1ccccc1	13	0.95
CCc1cc2c(C)c(CC)c(=O)oc2cc1OCC(C)=O	-4	1
Oc1ccccc1/C=N\N=C/c1ccccc1O	-4	1
CN(C)c1ccc(/C=C/C(=O)c2c(-c3ccccc3)c3cc(Cl)ccc3[nH]c2=O)cc1	10	0.98
CCOC(=O)c1cc(-c2ccccc2)oc1CN1CCOCC1	2	1
COc1ccc(N2C(=O)CC(Cc3ccc(Cl)cc3)C2=O)cc1 (stereo unspecified)	21	0.69*
COc1cc(C=O)c(Br)cc1OCc1ccc(Cl)cc1	11	0.98
CC(=O)Oc1ccc(C(=O)Nc2cccc(C(=O)NCC(C)C)c2)cc1	7	0.97
Nc1nnnn1/N=C\c1ccc(C=O)cc1	-9	0.71*
Cc1ccc(C(=O)NC(NC(=S)Nc2ccccc2)C(Cl)(Cl)Cl)cc1 (stereo unspecified)	0	0.96
Cc1ccc(Nc2nc(Nc3cccc([N+](=O)[O-])c3)nc(SC(=S)N3CCOCC3)n2)cc1	-60	0.45*
CS(=O)(=O)N(Cc1ccc(Cl)cc1)c1ccc(C(=O)NCc2ccncc2)cc1	21	1.1
O=C(NC(CS)C(=O)O)c1cncc(O)c1 (stereo unspecified)	0	0.64*
CCC(=O)Nc1sc2c(c1C(=O)Nc1ccc(OC)cc1)CCC2	-7	0.9
O=C(Cc1ccc(Cl)cc1)NCCN1CCOCC1	30	0.91
O=C1/C(=C/c2ccc(-c3ccccc3[N+](=O)[O-])o2)SC(=S)N1c1cccc(Cl)c1	20	1.1
CCOC(=O)C1=C(C)NC(=S)NC1c1ccc(OC(=O)c2ccco2)c(OC)c1 (stereo unspecified)	12	0.92
Cc1ccc(C(O)=C2C(=O)C(=O)N(c3nncs3)C2c2cccc(Cl)c2)cc1 (stereo unspecified)	9	0.94
COc1ccc(N(CC(=O)Nc2ccc(Cl)cc2C)S(=O)(=O)c2ccc(C)c([N+](=O)[O-])c2)cc1	20	0.68*
COc1cccc(C(=O)N2CCN(C3CC4CCC3C4)CC2)c1 (stereo unspecified)	-10	0.68*
CCOC(=O)c1ccc(NC(=O)c2ccc(OCC(C)C)cc2)cc1	-3	0.99
O=C1NN(c2ccc(Cl)c(Cl)c2)C(=O)/C1=C/c1ccc(Cl)c([N+](=O)[O-])c1	37	0.87
O=C1C(=O)N(Cc2ccccc2)C(c2ccc(F)cc2)C1=C(O)c1ccccc1 (stereo unspecified)	9	1.1
CCOc1ccc(/C=C2\C(=O)NC(=O)N(c3ccc(C)cc3)C2=O)cc1Cl	41*	0.94
SMILES	NS3h inh CB	Cy5 interf NS3h
O=C(COc1ccccc1Cl)Nc1c[nH]c(=O)[nH]c1=O	-37	1.3*
Cn1c(-c2ccc(C=O)o2)nc2c3ccccc3c3ccccc3c21	10	0.99
CCOc1c(/C=C2\C(=O)NN(c3ccccc3)C2=O)cccc1OC	10	1
CCOC(=O)c1sc(NN=C(C#N)C#N)c(C(=O)OCC)c1C	-2	0.56*
N#Cc1c(-c2ccco2)c2c([nH]c1=S)CCCC2	18	1.1
Cc1ccc(/C=N\n2nnnc2N)cc1	-7	0.96
O=C1NC(=S)N/C1=C\c1ccc(Oc2ccc([N+](=O)[O-])cn2)cc1	-1	0.98
O=C(CCN1C(=O)/C(=C/c2cccs2)SC1=S)Nc1ccc(F)cc1	3	1
O=C(Nc1ccc(OCc2ccccc2)cc1)c1ccc(Cl)c([N+](=O)[O-])c1	26	0.95
CC1=NN(c2ccc(S(N)(=O)=O)cc2)C(=O)/C1=C\c1cccc(Br)c1	42*	0.81
COc1ccccc1C(=O)Nc1ccc(Br)cc1	0	0.91
COc1ccc(N2C(=O)CC(Cc3ccccc3OC)C2=O)cc1 (stereo unspecified)	4	1
